# TbPYK inhibitor: qHTS of Trypanosoma Brucei Inhibitors; TbPYK enzyme, Kinase-Glo Plus ATP luminescence, 45 min; Potency, µM (highest dose often 76.8 µM), most hits filed as inhibitors; actives 0.12% (n = 410,000); note: nearly all actives have a fitted effect of over 50% in size
#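 Quantitative HTS: titrated library compounds versus trypanosomal pyruvate kinase in TEA buffer (pH 7.2) containing KCl, MgCl2, BSA and Tween-20. Reactions were initiated with ADP, 130 uM final. Kinase-Glo Plus luminescence was read after 45 min at RT.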
# FBPA Giardia inh: qHTS Assay for Inhibitors of Fructose-1,6-bisphosphate Aldolase from Giardia Lamblia | actives 0.71% (n = 290,000) | purified Giardia FBPA | AID 2451, 2010 | A8B2U2 | Potency, µM (titrated, usually from 59.6 µM), most hits filed as inhibitors; note: nearly all actives have a fitted effect of over 55% in size
# Target sequence (A8B2U2 whole entry, looked up): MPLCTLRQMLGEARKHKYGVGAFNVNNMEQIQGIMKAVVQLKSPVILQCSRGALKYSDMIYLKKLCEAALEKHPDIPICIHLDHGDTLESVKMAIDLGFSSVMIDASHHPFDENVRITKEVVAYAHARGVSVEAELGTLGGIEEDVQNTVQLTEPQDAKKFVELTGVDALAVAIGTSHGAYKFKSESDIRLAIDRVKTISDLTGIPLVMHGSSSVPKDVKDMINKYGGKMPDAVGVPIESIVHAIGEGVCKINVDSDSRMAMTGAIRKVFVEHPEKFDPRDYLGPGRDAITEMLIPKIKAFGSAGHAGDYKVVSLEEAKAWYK
#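 Giardia FBPA (40 nM reagent) was preincubated 10 min at RT with compound (up to 57.5 uM final), then substrate plus GAPDH/TPI/NAD/arsenate coupling system with diaphorase/resazurin was added; resorufin fluorescence (525/598 nm) was read after 20 min.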
# Shiga toxin inh: A qHTS for Small Molecule Inhibitors of Shiga Toxin. Vero cells, Shiga toxin protein synthesis inhibition reporter. inhibition, % at 38.7 µM. actives 9.2% (n = 290,000). AID 2315, 2010; in the data active = inhibition mostly above about 28%, no sharp cut-off; inactive = mostly below about 43%
# Sm TGR inh: qHTS Assay for the Inhibitors of Schistosoma Mansoni Peroxiredoxins; Schistosoma mansoni thioredoxin glutathione reductase (TGR), Q962Y6; purified TGR, DTNB reduction, TNB absorbance 405 nm; Potency, µM (highest dose often 114 µM), actives largely listed as inhibitors; actives 3% (n = 360,000); note: nearly all actives have a fitted effect of over 60% in size
#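 First, TGR (20 nM dispensed) and NADPH were mixed with compound. Second, a 15 min room-temperature incubation followed. Third, further NADPH and then DTNB were added to start the reaction. Finally, TNB absorbance was monitored kinetically.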
# LmPK inh: qHTS Assay for Inhibitors of Leishmania Mexicana Pyruvate Kinase (LmPK). purified LmPK, Kinase-Glo ATP luminescence, 1 h. Q27686. actives 0.37% (n = 290,000). AID 1721, 2009. Potency, µM (highest dose often 57.5 µM), actives largely listed as inhibitors
#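 Pyruvate kinase activity monitored as ATP production (luciferase luminescence). Conditions: 0.1 nM enzyme, 0.5 mM PEP, 0.1 mM ADP, 1 h, RT; normalized against uninhibited and no-enzyme wells.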
# CHX counter: Cycloheximide Counterscreen for Small Molecule Inhibitors of Shiga Toxin. cell reporter, cycloheximide protein synthesis inhibition counterscreen. max response, %. actives 12% (n = 300,000); in the data active = max response mostly above about 13%, no sharp cut-off; inactive = mostly below about 14%; note: read at 38.3 µM for the half of the compounds with a filed dose
# A number is an active result; . = inactive; ? = inconclusive; / = not tested or not shown; [ ] = dose if it differs, or a comment. This is one part of a sample in which hits are shown more often than they occur. Unless noted, calls come from the whole dose curve; as a rule, active = well fitted curve in the direction sought with a large enough effect; inconclusive = small, poorly fitted or top-dose-only effect, or another doubt; inactive = no such curve, though single readings can be large; an effect the other way counts as inactive or inconclusive.
SMILES,TbPYK inhibitor,FBPA Giardia inh,Shiga toxin inh,Sm TGR inh,LmPK inh,CHX counter
CCN(C(=O)CSc1nc2ccccc2c(=O)n1C(C)COC)C1CCS(=O)(=O)C1 (configuration not stated),.,.,.,.,.,.
Clc1ccccc1-c1cc(NCc2cccnc2)ncn1,/,.,/,/,/,/
O=C(CSc1nnc(C2CC2)n1Cc1ccco1)NCC(F)(F)F,.,.,.,35µM,.,.
COc1cccc(CCNC(=O)c2ccc(Cn3c(SCc4ccccc4)nc4cccnc43)cc2)c1,.,/,/,.,/,/
COc1cc(/C=N/NC(=O)CCC(=O)Nc2ccc(C)cc2)ccc1O,.,.,.,.,.,.
Cn1cccc1C1NC(=O)c2c(sc3c2CCC(C(C)(C)C)C3)N1 (configuration not stated),.,.,28.6,?,.,10.8
CO[C@H](C(=O)[C@@H](O)[C@@H](C)O)C1Cc2cc3cc(O[C@H]4C[C@@H](O[C@H]5C[C@@H](O)[C@H](O)[C@@H](C)O5)[C@@H](O)[C@@H](C)O4)c(C)c(O)c3c(O)c2C(=O)[C@H]1O[C@H]1C[C@@H](O[C@H]2C[C@@H](O[C@H]3C[C@](C)(O)[C@H](O)[C@@H](C)O3)[C@H](O)[C@@H](C)O2)[C@H](O)[C@@H](C)O1 (some centres not stated),.,/,/,/,/,/
O=C(NC1CCCCC1)c1cc2nc3c(c(C(F)(F)F)n2n1)CCCC3,.,.,79.5,.,.,45.5
Cc1cccc(N2CCN(S(=O)(=O)c3ccc4c(c3)C(C(C)C)C(=O)N4)CC2)c1C (configuration not stated),.,/,/,.,/,/
Cc1cccc(Cl)c1OCCCN1CCOCC1,.,?,48.9,.,.,21.4
COc1ccccc1CNC(=O)c1ccc(CSc2nc3ccncc3n2Cc2cccc(F)c2)cc1,.,/,/,.,/,/
COc1ccc(NC(=O)Nc2cc3oc4ccccc4c3cc2OC)cc1,.,.,.,.,.,.
O=S(=O)(Nc1ccccn1)c1ccc(-n2cccn2)cc1,.,.,.,.,.,.
O=C(CCC1CCCN(C(=O)CCCc2ccccc2)C1)N1CCN(c2ccccn2)CC1 (configuration not stated),.,.,.,.,.,21.6
COc1cc(/C=C/c2nc(C#N)c(N3CCN(C)CC3)o2)cc(OC)c1OC,.,/,/,.,/,/
C[C@]12CCC3C(CCC4=CC(=O)CC[C@@H]43)C1CCC2O (some centres not stated),.,/,/,/,/,/
CC(C)(C)NC(=O)CSc1nnc(NC(=O)c2ccccc2Cl)s1,.,.,.,.,.,.
CNC(=O)Oc1ccc(-c2cn3cc(C)ccc3n2)cc1,.,.,.,.,.,.
C/C(=N/NC(=O)c1ccco1)c1cccc(NC(=O)c2ccc(C)o2)c1,.,.,122,.,.,41
O=C1C(Cl)=C(NCc2cccnc2)C(=O)c2ccccc21,.,.,45.0,44.7µM,.,22.1
Cc1cc(CN(C)C(=O)CCc2nnc(Cc3cccc(C(F)(F)F)c3)o2)on1,.,.,58,.,.,33
Cc1scc(CN2CCN(c3ccc(F)cc3)CC2)c1C,.,/,/,.,/,/
CC(=O)Nc1ccccc1-c1nnn(CC(=O)Nc2ccc3c(c2)OCCO3)n1,.,.,.,.,.,24
COCCN(C(=O)Nc1ccc(OC)cc1)c1nc2ccccc2s1,.,.,42,.,.,18
Cc1c(C(=O)NC(C)c2ccccc2)sc2ncnc(N(C)C3CCCCC3)c12 (configuration not stated),.,/,/,.,/,/
SMILES,TbPYK inhibitor,FBPA Giardia inh,Shiga toxin inh,Sm TGR inh,LmPK inh,CHX counter
Nc1[nH]n(-c2ccccc2)c(=O)c1N=Nc1ccc2c(c1)OCCO2,.,.,59,.,.,33
CC(C)(C)c1ccc(NC(=O)c2c(F)cccc2Cl)cc1,.,.,55,.,.,31
Cc1cc(C(=O)CCC(=O)NC(C)c2ccc(S(N)(=O)=O)cc2)c(C)s1 (configuration not stated),.,/,/,.,/,/
COC(=O)[C@@H](O)CC[C@@H](C)Cc1c(OC)c(OC)c(C)c(OC)c1OC,/,.,/,/,/,/
Cn1cc(/C=N/NC(N)=S)c2ccccc21,.,?,.,.,.,.
COc1cccc(C(NC(C)=O)c2nc(-c3cccc(F)c3)cs2)c1 (configuration not stated),.,/,/,/,/,/
Cc1ccc2oc(-c3cccc(NC(=O)Cn4cnc5c(=O)n(C)c(=O)n(C)c54)c3)nc2c1,/,.,137.4,.,.,34.2
Cc1ccc(NC(=O)/C(C#N)=C/c2ccc(C(C)C)cc2)cc1C,.,/,/,.,/,/
COC(=O)/C(C#N)=C1/C=Cc2ccccc2N1,.,.,68.0,.,.,34.3
c1ccc(-c2nnsc2Sc2ccccn2)cc1,.,.,56,.,.,32
CC(C)CC1C(=O)N(Cc2cn(CCC3OCCCO3)nn2)CCS(=O)(=O)N1Cc1ccc(-c2ccc(Cl)nc2)cc1 (configuration not stated),.,/,/,/,/,/
O=C1CC(NN2CCCCC2)C(=O)N1c1ccccc1 (configuration not stated),.,.,.,.,.,13
O=C(O)c1nccnc1C(=O)Nc1ccc(S(=O)(=O)N2CCOCC2)cc1,.,.,.,25.1µM,.,.
O=C(c1ccccn1)N1CCCC(N2CCN(c3cccc(C(F)(F)F)c3)CC2)C1 (configuration not stated),.,.,41.3,.,.,19.9
N#CCSCC(=O)Nc1ccc(Br)cc1,.,.,.,.,.,.
COc1ccccc1NC(=O)c1c(C)cc(C)nc1SCC(=O)Nc1ccc(C)cc1,.,/,/,.,/,/
COc1ccc(NC(=O)C2CCN(S(=O)(=O)c3ccc4c(c3)CCCC(=O)N4)CC2)c(OC)c1,.,/,/,.,/,/
Clc1ccccc1CSc1snnc1-c1ccccc1,.,.,64,.,.,38
Cc1ccc(-c2ccc(CCC(=O)O)n2-c2cccc(O)c2)cc1,.,.,121,14µM,.,40
O=C(Oc1ccc(F)cc1)c1nc(SCc2ccccc2F)ncc1Cl,.,/,/,.,/,/
COC(=O)[C@@]1(Cc2ccccc2)[C@H]2c3cc(C(=O)N4CCCC4)n(Cc4ccc(OC)c(OC)c4)c3C[C@H]2CN1C(=O)c1ccccc1,/,.,/,/,/,/
COc1ccc(NC(=O)c2nc3ccccc3s2)cc1,.,.,24.7,.,15.8µM,90.8
CCc1c(C)nc2cc(-c3cccc(Br)c3)[nH]n2c1=O,.,?,79.9,.,.,38.2
CC(OC(=O)CNC(=O)c1ccccc1F)C(=O)Nc1nc(-c2ccccc2)cs1 (configuration not stated),.,.,101,.,.,66
COc1ccc(-c2csc(-c3ccc(C(=O)O)cc3)n2)cc1,.,.,60.5,.,.,27.0
COc1ccc(-c2nc(-c3ccccc3)oc2Nc2c(C)cccc2C)cc1,/,.,/,/,/,/
COC(=O)c1[nH]c(C)c(/C(O)=C2\C(=O)C(=O)N(CCCN3CCOCC3)C2c2ccccn2)c1C (configuration not stated),.,.,.,?,.,.
Cc1cccc2[nH]c(SCC(=O)O)nc12,.,.,.,.,.,.
Cc1ccc(-c2ccc(CCC(=O)O)n2CC(=O)O)cc1,.,.,.,18µM,.,.
Cc1ccc(SCC(=O)NCCN2C(=O)CSC2=O)cc1C,.,.,.,.,.,.
